Measured values reported in PubChem BioAssay AID493035 (The Scripps Research Institute Molecular Screening Center, 2011).
The whole screen tested about 2,000 compounds, of which about 45 (2%) were called active.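 How the source made its calls: active means inhibition above the mean of all tested compounds plus 3 SD (cut at about 49% in these data); inactive means the rest.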 The entries come from a sample that favours actives as a whole.

target: Perilipin-5 (Homo sapiens) + 1-acylglycerol-3-phosphate O-acyltransferase ABHD5 (Homo sapiens) (UniProt Q00G26+Q8WTS1); test: ABHD5-PLIN5 interaction inhibitors, pilot screen, cell lysate, split luciferase complementation, luminescence, NIH validation set (AID 493035);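 further: 0% = DMSO only wells while the 100% control is not stated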; conditions: split G. princeps luciferase complementation, lysates, 4 h; at 7.9 µM, hits give high values
Sequence (Q00G26 whole entry, looked up): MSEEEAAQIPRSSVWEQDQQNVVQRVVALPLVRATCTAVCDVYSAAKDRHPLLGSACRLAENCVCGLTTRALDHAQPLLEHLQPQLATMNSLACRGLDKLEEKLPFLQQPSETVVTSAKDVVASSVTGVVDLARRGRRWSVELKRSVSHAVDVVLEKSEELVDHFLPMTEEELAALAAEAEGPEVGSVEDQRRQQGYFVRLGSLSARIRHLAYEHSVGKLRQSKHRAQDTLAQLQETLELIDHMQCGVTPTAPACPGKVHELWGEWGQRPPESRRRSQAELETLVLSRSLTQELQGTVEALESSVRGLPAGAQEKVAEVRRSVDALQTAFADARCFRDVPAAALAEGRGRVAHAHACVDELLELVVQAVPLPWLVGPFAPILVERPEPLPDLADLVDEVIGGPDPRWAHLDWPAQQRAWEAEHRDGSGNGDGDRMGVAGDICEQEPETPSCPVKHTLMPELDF
Sequence (Q8WTS1 whole entry, looked up): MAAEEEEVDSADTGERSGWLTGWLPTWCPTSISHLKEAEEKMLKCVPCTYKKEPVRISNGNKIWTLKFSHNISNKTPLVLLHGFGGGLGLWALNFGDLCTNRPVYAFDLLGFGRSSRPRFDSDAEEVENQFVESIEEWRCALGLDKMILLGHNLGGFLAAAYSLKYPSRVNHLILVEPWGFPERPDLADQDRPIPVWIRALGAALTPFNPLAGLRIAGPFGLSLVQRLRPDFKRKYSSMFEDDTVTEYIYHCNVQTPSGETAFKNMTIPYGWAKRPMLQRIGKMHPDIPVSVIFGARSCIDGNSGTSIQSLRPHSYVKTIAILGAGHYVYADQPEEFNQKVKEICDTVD

| SMILES | inhibition |
| --- | --- |
| O=C(NO)c1ccccc1O | -11.8% (inactive) |
| CN1/C(=C\C=Nc2ccccc2)C(C)(C)c2ccccc21 | 14.1% (inactive) |
| c1ccc(Cn2ncc3c(Nc4ccccc4)ncnc32)cc1 | -6.21% (inactive) |
| CC(C)CCOCC(=O)Nc1cccc(C(=O)O)c1 | -0.57% (inactive) |
| CCn1c2ccccc2c2cc(CC(N)=O)ccc21 | -7.62% (inactive) |
| O=C(O)C1CCN(C(=O)COc2ccc3c4c(c(=O)oc3c2)CCC4)CC1 | -5.81% (inactive) |
| O=C(O)/C=C/c1cccc(OCc2ccccc2)c1 | -15.3% (inactive) |
| CCOC(=O)C(Cc1cc(C(C)=O)ccc1OC(C)C)C(=O)OCC | -3.49% (inactive) |
| N/C(=N\OC(=O)/C=C/c1ccccc1)c1ccc(Br)cc1 | -11.8% (inactive) |
| COc1ccccc1C(CC(=O)Nc1ccccc1C)c1ccc(OC(C)C)cc1 (stereo unspecified) | 1.65% (inactive) |
| CC12CCCCN1CCCc1c2[nH]c2ccccc12 (stereo unspecified) | 6.67% (inactive) |
| COc1ccccc1/C=C/C(=O)OCCN1CCOCC1 | -8.59% (inactive) |
| CCCCc1oc2ccccc2c1C(=O)c1cc(I)c(OCCN(CC)CC)c(I)c1 | -3.91% (inactive) |
| COc1ccc(CN2CCCCC2C(=O)Nc2ccc(OC)c(OCC(C)C)c2)cc1OC (stereo unspecified) | -8.58% (inactive) |
| COc1ccc(/C=C2\CCc3ccccc3C2=O)c(OC)c1OC | -7.62% (inactive) |
| CC(=O)N(CCC(Cc1ccccc1)c1ccco1)Cc1ccco1 (stereo unspecified) | 39.1% (inactive) |
| Cc1nnc(SCC(=O)N2CCCC(C(=O)c3ccc(Cl)cc3)C2)o1 (stereo unspecified) | 0.98% (inactive) |
| CC(C)N1C(=O)/C(=C\c2nc3ccccc3c(=O)[nH]2)c2ccccc21 | 64.9% (active) |
| COc1ccccc1-c1ccc(/C=C2/C=C(CC(C)C)OC2=O)o1 | 7.79% (inactive) |
| COc1ccc(-c2c3c(=O)n(C)c(=O)n(C)c3cn2C2CCCCC2)cc1 | 7.04% (inactive) |
| CC(C)C12CN3CC(C(C)C)(CN(C1)C3c1ccccc1O)C2=O (stereo unspecified) | 0.76% (inactive) |
| O=C(/C=C/c1ccccc1)c1ccccc1 | 69.7% (active) |
| Cc1ccc2c(c1)C(O)(CC(=O)/C=C/C=C/c1ccccc1)C(=O)N2 (stereo unspecified) | 24.3% (inactive) |
| COc1ccc2cc(-c3nc4ccccc4n3C)c(=O)oc2c1 | -5.19% (inactive) |
| O=C(O)Cc1ccc(O)c(F)c1 | -5.48% (inactive) |
| C=CCC1(O)C(=O)N2C(=C1C(=O)N1CCOCC1)c1ccccc1CC2(C)C (stereo unspecified) | 0.31% (inactive) |

| SMILES | inhibition |
| --- | --- |
| CC1(c2ccccc2)CC(C)(C)N2C(=O)C(=O)c3cccc1c32 (stereo unspecified) | 59.8% (active) |
| CS(=O)(=O)Oc1ccc2c(c1)O/C(=C\C=C\c1ccccc1)C2=O | 53.5% (active) |
| COc1ccc2c(c1)C=CC1(O2)N(CCO)c2ccccc2C1(C)C (stereo unspecified) | 50.9% (active) |
| CCOC(=O)c1c(C)oc2cc(Br)c(OC(C)C(=O)OCC)cc12 (stereo unspecified) | -0.05% (inactive) |
| O=C(O)c1ccc(C(=O)C(=O)c2ccccc2)cc1 | -3.75% (inactive) |
| S=C(NCc1ccccc1)NCc1cccc(CNC(=S)NCc2ccccc2)c1 | 10.2% (inactive) |
| O=C(c1cccnc1)N1N=C(C2CC2)CC1(O)C(F)(F)F (stereo unspecified) | 2.77% (inactive) |
| CCOc1ccc(N2C(=O)CNC2=S)cc1 | -13.8% (inactive) |
| CC(C)=CC/C=C1\CCC(C(=O)O)C(C(=O)O)C1 (stereo unspecified) | 1.14% (inactive) |
| COc1ccc(C(=O)Nc2ccccc2C(=O)NCCCn2ccnc2)cc1 | -6.29% (inactive) |
| CC(C)[C@H](NC(=O)[C@@H]1CSCN1C(=O)OC(C)(C)C)C(=O)NCC1CCC(C(=O)O)CC1 (stereo partly specified) | -18.6% (inactive) |
| O=C1C=CC(=O)C(C2=C3C(=O)N(CCc4ccccc4)CC(=O)N3CCC2)=C1 | 74.5% (active) |
| CCN(CC)C(=O)c1sc(NC(=O)c2c(OC)cccc2OC)c(C#N)c1C | -4.18% (inactive) |
| N#C/C(=C/c1ccccc1)C(=O)NCc1ccccc1 | 62.6% (active) |
| COc1ccc(NC(=O)C2C(=O)N(CCO)C3(C)CC2c2ccccc2O3)cc1 (stereo unspecified) | -8.28% (inactive) |
| c1cc(-c2ccncc2)ccn1 | -3.86% (inactive) |
| COc1ccc(C2=C(CN(C)C)C(c3ccccc3)c3ccccc3O2)cc1 (stereo unspecified) | 1.13% (inactive) |
| COc1cc(OC)c2c(C)c(Cl)c(=O)oc2c1 | -6.84% (inactive) |
| CCN1/C(=C/C=C/C=C/c2sc3ccccc3[n+]2CC)Sc2ccccc21 | 70.5% (active) |
| CCSC(SCC)[C@H](O)[C@@H](O)[C@H](O)[C@H](O)CO | -2.61% (inactive) |
| CCN(CC)C(=S)SSC(=S)N(CC)CC | 95.2% (active) |
| N#C/C(=C\c1ccc(O)c(O)c1)C(=O)NCCCc1ccccc1 | 28.2% (inactive) |
| CCCOc1ccc(-c2cc(C(=O)NCC3CCCO3)c3ccccc3n2)cc1 (stereo unspecified) | -0.81% (inactive) |
| Nc1cccc(C(=O)O)c1 | -4.68% (inactive) |
| O=C1c2ccccc2C2(c3ccccc3)NCCN12 (stereo unspecified) | 0.12% (inactive) |
| O=C(/C=C/c1ccc2c(c1)OCCCO2)c1ccc2ccccc2c1O | 26.6% (inactive) |

| SMILES | inhibition |
| --- | --- |
| c1coc(-c2nnc3n2C2(CCCC2)Cc2ccccc2-3)c1 | -2.54% (inactive) |
| COc1cc(/C=C/C(=O)CC(=O)/C=C/c2ccc(O)c(OC)c2)ccc1O | 47.6% (inactive) |
| CCNC(=O)C12CCC(C)(C(=O)O1)C2(C)C (stereo unspecified) | -5.33% (inactive) |
| CC(=O)OCC1OC(n2ccc(=O)[nH]c2=O)C(O)C1O (stereo unspecified) | -2.69% (inactive) |
| O=C(COc1ccc2ccc(=O)oc2c1)c1ccccc1 | -3.28% (inactive) |
| Cc1ccc(CSCC(=O)NCCCN2CCOCC2)cc1 | 2.33% (inactive) |
| CC(C)C[C@H](NC(=O)[C@@H]1Cc2ccccc2CN1C(=O)OC(C)(C)C)C(=O)NCC1CCC(C(=O)O)CC1 (stereo partly specified) | -1.68% (inactive) |
| COc1ccc(C(=O)Nc2nc3ccccc3c(=O)[nH]2)cc1 | 0.27% (inactive) |
| COc1ccccc1C(CCN(Cc1ccccc1)C(C)=O)c1ccco1 (stereo unspecified) | 7.01% (inactive) |
| Cc1ccc(S(=O)(=O)N[C@@H](Cc2ccccc2)C(=O)CCl)cc1 | 84.4% (active) |
| COc1ccccc1-c1c(C(F)(F)F)oc2cc(OC(=O)c3ccc([N+](=O)[O-])cc3)ccc2c1=O | 29.5% (inactive) |
| CC(C)CN1CCN(Cc2ccc(C#CC(C)(C)O)cc2)CC1CCO (stereo unspecified) | 1.45% (inactive) |
| CC(CN1c2ccccc2Sc2ccccc21)N(C)C (stereo unspecified) | -12.2% (inactive) |
| COC(=O)c1ccc(=O)n(Cc2ccco2)c1 | 18.6% (inactive) |
| COc1ccc(C(=O)/C=C/c2cc(C(=O)O)cc3c2OCOC3)c(O)c1 | 70.3% (active) |
| CC(=O)N/C(=C/c1ccc2c(c1)OCO2)C(=O)NCCO | 2.23% (inactive) |
| O=C(CN1C(=O)/C(=C/c2cccc(Br)c2)SC1=S)Nc1cccnc1 | 52% (active) |
| O=C1ON=C(c2ccc(Cl)cc2)/C1=C/c1ccc(O)cc1 | 70.2% (active) |
| O=C(/C=C/c1ccccc1)NC(=O)c1ccccc1O | 12.7% (inactive) |
| COc1ccccc1C(=O)Oc1ccc2c(c1)O/C(=C\c1ccncc1)C2=O | 35.9% (inactive) |
| Cc1cc(=O)c2c(O)c(O)ccc2o1 | -3.3% (inactive) |
| COc1ccccc1C(O)c1nccn1C (stereo unspecified) | -0.96% (inactive) |
| CSCCC(NC(=O)OC(C)(C)C)C(=O)Oc1ccc2c(=O)c(-c3ccc4c(c3)OCCO4)coc2c1 (stereo unspecified) | 69.1% (active) |
| COc1c(C=O)c(CCN(C)C(=O)c2ccc(F)cc2)cc2c1OCO2 | 3.02% (inactive) |
| CC1(C)c2ccccc2N2CC(=O)NC21/C=C/c1ccco1 (stereo unspecified) | 50.2% (active) |
| CC12CCC(C(=O)N3CCc4ccccc43)(CC1=O)C2(C)C (stereo unspecified) | -4.02% (inactive) |

| SMILES | inhibition |
| --- | --- |
| COc1ccc(CNCCC(c2ccc(F)cc2)c2ccc(OC(C)C)cc2)cc1OC (stereo unspecified) | -5.38% (inactive) |
| Cc1ccc(S(=O)(=O)N2CCC(C(=O)N[C@@H](C)C(=O)NC3CCS(=O)(=O)C3)CC2)cc1 (stereo partly specified) | -6.13% (inactive) |
| COc1ccc(O)c(C2=Nc3ccccc3N=C(c3ccccc3)C2)c1 | -11.4% (inactive) |
| COc1ccc(C2CC(c3c(O)cc(C)oc3=O)=NCCS2)c(OC)c1 (stereo unspecified) | 22.5% (inactive) |
| Cc1ccc(S(=O)(=O)NC(=O)Nc2cc(C)ccc2F)cc1 | -7.32% (inactive) |
| Cc1[nH]c2ccccc2c1/C=C/c1nc2ccccc2c(=O)n1CCO | 8.95% (inactive) |
| Cc1ccc(S(=O)(=O)n2ccnc2)cc1C | -3.74% (inactive) |
| O=C(NCCO)c1ccc2[nH]c3ccccc3c2c1 | -4.84% (inactive) |
| Cc1nonc1CN(C)C(=O)c1ccc(OC2CCN(C(=O)c3cccnc3)CC2)cc1 | 2.15% (inactive) |
| COc1ccc(C(=O)Nc2ccccc2C(=O)NC(Cc2c[nH]c3ccccc23)C(=O)O)cc1 (stereo unspecified) | 1.79% (inactive) |
| CCc1c(C)c2ccc(OCC(=O)OC(C)C)c(C)c2oc1=O | -3.95% (inactive) |
| COc1ccc(O)c(C(=O)/C=C/c2cc3ccccc3o2)c1 | 73.2% (active) |
| CCCCNC(=O)NS(=O)(=O)c1ccc(C)cc1 | -4.64% (inactive) |
| O=C(O)c1cc(-c2ccccc2)nc2ccccc12 | -2.12% (inactive) |
| COc1ccc(OC(C)C(=O)Nc2ccccc2F)cc1 (stereo unspecified) | 2.02% (inactive) |
| O=C1CCCN1C(=O)CCC(=O)N1CCCC1=O | 4.49% (inactive) |
| O=C(O)CCCCCCNC(=O)c1cncc(O)c1 | -6.1% (inactive) |
| COc1ccc(C2C(=O)c3ccccc3C2=O)cc1 | -1.24% (inactive) |
| COc1ccc(-c2cc(C(=O)N3CCOCC3)c3cc(C)ccc3n2)cc1 | -3.27% (inactive) |
| Cc1cccc(C(=O)c2cccc(C)c2)c1 | -8.84% (inactive) |
| COCCCN1C(=O)/C(=C\c2cccs2)C(C(=O)OC)=C1C | 0.91% (inactive) |
| COc1ccc(N2CCN(C(=S)NCc3ccccc3)CC2)cc1 | 10.2% (inactive) |
| CC(=O)CCc1oc2ccccc2c1-c1ccccc1 | -0.95% (inactive) |
